DT40 TDP1 CPT – DT40-hTDP1 cell growth loss with CPT | chicken DT40 Tdp1-/-;hTDP1 cells + 20 nM CPT, ATP luminescence, 48 h | Potency, µM (series often up to 46.2 µM), without a hit: at the highest dose activity change, negative = growth inhibition, actives largely listed as inhibitors | hit rate 12% among 420,000 | AID 686979; also: potency is read from the fitted curve at half-maximal effect; nearly all actives have a fitted effect of over 55% in size
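Chicken DT40 Tdp1-/- cells stably complemented with human TDP1 were seeded at 400 cells/well in medium containing 20 nM camptothecin, exposed to pin-transferred compounds, and grown at 37 °C for at least 48 hr. Viability was read as ATP luminescence.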
HT1080 IDH1KD tx – kills HT-1080 cells with IDH1 knockdown; hit rate 2% among 360,000; Potency, µM (titrated, usually from 46.1 µM), without a hit: top-dose activity, negative = toxicity, usual class: cytotoxic; AID 686971; HT-1080 IDH1 knockdown viability, ATP luminescence, 48 h;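 also: potency is read from the fitted curve at half-maximal effect; 0% = DMSO wells and -100% = cell-free medium wells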
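Cytotoxicity counter-line: IDH1KD HT-1080, 48 h, CellTiter-Glo. Curves classed by r2, magnitude and activity.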
HT1080NT lethal – kills 2HG-producing HT-1080-NT fibrosarcoma cells; Potency, µM (highest dose often 46.1 µM), without a hit: at the top dose activity, negative = less viability, most hits filed as cytotoxic; HT-1080-NT fibrosarcoma viability, CellTiter-Glo ATP luminescence, 48 h; AID 686970; hit rate 1.6% among 360,000;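 also: NT is the 2HG producing partner of a matched IDH1 knockdown line; potency is read from the fitted curve at half-maximal effect; 0% = DMSO-treated cells and -100% = media-only wells without cells; nearly all actives have a fitted effect of over 55% in size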
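Read-out is CellTiter-Glo luminescence after 10 minutes at room temperature, following 48 hours' compound treatment of HT-1080-NT cells (750 cells/well, RPMI, 5% FBS, 37 degrees C).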
DT40 TDP1 no CPT – qHTS for Inhibitors of human tyrosyl-DNA phosphodiesterase 1 (TDP1): qHTS in cells in absence of CPT; DT40 Tdp1-/- hTDP1 cells, no CPT, ATP luminescence, 48 h; Potency, µM (series often up to 46.2 µM), inactives show at the top dose activity change, negative = growth inhibition, actives largely listed as inhibitors; hit rate 15% among 420,000; also: potency is read from the fitted curve at half-maximal effect; nearly all actives have a fitted effect of over 55% in size
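A cellular qHTS used chicken DT40 cells lacking endogenous Tdp1 but carrying stably transfected human TDP1. Compounds were applied without camptothecin, and cell growth kinetics were judged by ATP-dependent luminescence after ≥48 hr.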
IL-1B inflam inh – inflammasome signaling inhibition, IL-1 beta readout. THP-1 LPS/ATP IL-1B secretion, AlphaLISA, 16 h; hits give low values. activity change, % at 57.5 µM. hit rate 4.7% among 360,000. AID 743279; in the data active = activity change below about -50%; inconclusive = mostly about -30% to -49%
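THP-1 cells pretreated 1 hr with compounds (up to 57.5 uM final), then stimulated with LPS (250 ng/mL final) plus ATP (1.25 mM final); secreted IL-1B measured by AlphaLISA after 16 hr, decreased signal indicating inhibition.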
* marks the source's active call; other numbers are inactive results; i = inactive; ? = inconclusive; / = no result given; ! = not active in a repeat; [ ] = another dose, or the depositor's remark. This is a sample that favours compounds with a hit; in the whole collection about 19% have one here. Unless noted, calls follow the shape of the dose curve; as a rule, active = well fitted curve in the direction sought with a large enough effect; inconclusive = small, poorly fitted or top-dose-only effect, or another doubt; inactive = no such curve, though single readings can be large; an effect the other way counts as inactive or inconclusive. Unless noted, % is scaled to controls: 0 for no effect and ±100 for the full control effect.

SMILES | DT40 TDP1 CPT | HT1080 IDH1KD tx | HT1080NT lethal | DT40 TDP1 no CPT | IL-1B inflam inh
CCOC(=O)c1c(NC(=O)COC(=O)c2cc(OC)c(OC)cc2[N+](=O)[O-])sc(C)c1CC | ? | 8.2% | 13.4% | 14.6µM* | 40.7
Cc1cc(C)c(NC(=O)Cn2c(=O)n(CCC(=O)NCc3ccccc3Cl)c(=O)c3sccc32)c(C)c1 | -18.5% | / | / | 0.9% | /
CC#CCN1C=C(C(=O)OCC)C(C)N(Cc2ccc(Br)cc2)S1(=O)=O (stereo unspecified) | 18.4µM* | 2.6% | -8.9% | 23.1µM* | -13.3
COc1ccccc1N1CCN(S(=O)(=O)c2cc(-c3cc(C)no3)ccc2C)CC1 | 20.6µM* | / | / | 18.4µM* | /
Cc1cccc(C)c1Nc1c(-c2ccsc2)nc2ccccn12 | 7.31µM* | / | / | 5.8µM* | /
COCCNC(=S)NCc1ccc2[nH]c3c(c2c1)CCCC3 | -15.3% | -19.3% | -21.0% | -26.1% | 12.5
COc1ccc(CCNC(=O)C(=O)NCCC2CCCCN2S(=O)(=O)c2ccccc2)cc1 (stereo unspecified) | 23.1µM* | -27.0% | -12.7% | 23.1µM* | 8.9
CCC1CCc2sc(C(=O)NCC(c3ccc(OC)cc3)N3CCOCC3)cc2C1 (stereo unspecified) | 23.1µM* | -21.9% | -24.3% | 13µM* | -17.3
O=C1Nc2c(c(=O)[nH]c(=O)n2-c2ccc(Cl)cc2)C1(NS(=O)(=O)c1ccccc1)C(F)(F)F (stereo unspecified) | 3.0% | / | / | 7.7% | /
Cc1cc(C)c2c(CN3CCN(C)CC3)cc(=O)oc2c1 | -10.4% | 0.7% | -2.1% | -7.0% | -4.4
COc1cc(OC)cc(C(=O)Nn2cc(C(=O)Nc3ccc(F)cc3F)c3ccccc3c2=O)c1 | 13µM* | -9.0% | -0.1% | ? | -21.1
COc1ccc(CNC(=O)c2sc(=O)n(Cc3ccccc3C)c2C)cc1 | ? | -14.3% | -11.0% | ? | -9.6
Cc1c(Br)cccc1NC(=O)C1(C)CCN1Cc1ccccc1OC(F)F (stereo unspecified) | 25.9µM* | ? | ? | ? | -1.5
Cc1cccc(NC(=O)COC(=O)CN2C(=O)C3CCCCC3C2=O)c1C (stereo unspecified) | -9.9% | 20.7% | 1.7% | -7.6% | 12.4
Clc1ccc(-n2nnnc2SCc2c(-c3ccccc3)nc3sccn23)cc1 | ? | ? | ? | 13µM* | -21.0
CCN(C(=O)CN1CCN(c2ccc(O)cc2)CC1)c1c(N)n(Cc2ccccc2)c(=O)[nH]c1=O | -17.0% | 16.0% | -4.9% | -27.5% | 0.0
CCOC(=O)c1sc2nc(NC(=O)COc3ccccc3)sc2c1C | ? | 7.5% | 18.4% | 18.4µM* | -1.9
Cc1cc(Cl)c(S(=O)(=O)Nc2ccon2)cc1OCC(=O)NC1CCCCC1 | -5.4% | 7.1% | 3.0% | 4.7% | 0.0
Fc1ccc(Cn2nnnc2CN2CCc3ccccc3C2)cc1 | ? | -16.4% | -23.7% | ? | -9.9
O=C(c1ccco1)N1CCN(S(=O)(=O)c2ccc(F)cc2)CC1 | -24.7% | 11.3% | 0.9% | -16.8% | 2.1
O=C(Nc1ccc(-n2cccn2)cc1)C1CCN(Cc2ccccn2)CC1 | -0.4% | 2.2% | 2.6% | -0.7% | ?
Cc1cc(C(=O)NC2CCCN(Cc3ccc(Cl)cc3)C2)n(C)n1 (stereo unspecified) | ? | -10.0% | -7.0% | ? | 7.0
COc1cccc(C(C(=O)NC2CCCC2)N(C(=O)CNC(=O)c2ccco2)c2cccnc2)c1 (stereo unspecified) | 0.6% | 6.1% | -0.4% | -9.8% | 7.9
Cc1ccc(S(=O)(=O)N2CCN(c3nc(-c4cccs4)nc(C)c3C)CC2)cc1 | 9.7% | / | / | 8.3% | /
COc1ccc(OC)c(-c2nnc(SCC(=O)N3CCCc4ccccc43)o2)c1 | ? | -0.6% | 0.1% | ? | -9.0
SMILES | DT40 TDP1 CPT | HT1080 IDH1KD tx | HT1080NT lethal | DT40 TDP1 no CPT | IL-1B inflam inh
O=C(CNC(c1ccccc1)c1ccccc1)Nc1ccccc1-c1ccccc1 | ? | -29.0% | -17.3% | 18.4µM* | 16.0
Fc1ccccc1/C=C1\CCCC2=C1Nc1nnnn1C2c1ccccc1F (stereo unspecified) | ? | 10µM* | 12.6µM* | -8.2% | 0.0
COC(=O)C(C(=O)OC)c1ccccc1NS(=O)(=O)c1c(C)cc(C)cc1C | 16.4µM* | ? | ? | 20.6µM* | 34.2
CCS(=O)(=O)CCSc1nc2ccccc2o1 | 0.2% | -0.6% | -5.3% | -3.0% | 3.8
CCn1c(SCc2ccc(F)cc2Cl)nnc1-c1nonc1NC(C)=O | 16.4µM* | / | / | 18.4µM* | /
CC[N+](CC)(CC)c1ccc(/C=C/c2ccnc3ccccc23)cc1 | 0.398µM* | / | / | 0.316µM* | /
CC(=O)Nc1ccc(NC(=O)C(C)OC(=O)C(C)SCC(=O)Nc2ccc(C)cc2)cc1 (stereo unspecified) | 1.4% | 3.3% | 1.9% | -21.8% | 22.5
CCOc1cc(N2CCOCC2)c(OCC)cc1NC(=O)COC(=O)c1ccc(Cl)cc1N | 5.8µM* | 0.2% | -3.6% | ? | 51.0
CC(Oc1ccc(Cl)cc1Cl)c1ccnc2nc(N3CCOCC3)nn12 (stereo unspecified) | ? | -17.9% | -17.1% | 18.4µM* | -51.6*
CC(C)=CCn1cnc2c1c(=O)n(C)c(=O)n2C | -4.8%[9.04 µM] | / | / | 4.5%[9.04 µM] | /
COc1ccc(CN2CCc3ccccc3C2)c(OC)c1 | -0.4% | 5.8% | 3.9% | ? | -3.4
Cc1ccc(Nc2nc(Cl)c(C=O)s2)cc1Cl | ? | ? | 18.4µM* | ? | -101.9*
CCOC(=O)c1nc(NCc2ccccc2)c2ccccc2n1 | ? | 0.7% | 4.3% | ? | 34.5
CC1=C(C(=O)N2CCCCC2)C(c2cccc(Cl)c2)n2c(nc3ccccc32)N1 (stereo unspecified) | 16.4µM* | / | / | ? | /
O=C1CC(N2CCOCC2)=NN1c1ccc([N+](=O)[O-])cc1 | ? | -9.6% | -6.1% | 25.9µM* | -16.3
Cc1cnc(C(=O)OC(C)C(=O)Nc2ccc(Oc3ccccc3)cc2)cn1 (stereo unspecified) | -12.9% | -4.1% | -6.5% | 0.8% | -5.2

Screening results from PubChem.
